In PubChem BioAssay AID624053 (National Center for Advancing Translational Sciences (NCATS), 2012):
Activity calls are given as the source filed them.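 How the source made its calls: active means neuropeptide S receptor blocker with IC50 at or below 10 µM; inconclusive means IC50 above 10 µM but below 20 µM; inactive means IC50 of 20 µM or more.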

biological target: Neuropeptide S receptor (Homo sapiens) (UniProt Q6W5P4); experiment: qHTS for Antagonists of the Neuropeptide S Receptor: SAR in ERK; conditions: CHO-NPSR cells, NPS-induced pERK1/2 HTRF
Text: Neuropeptide S receptor (NPSR), previously known as GPR154, is a recently de-orphanized G protein coupled receptor. Its endogenous ligand is the 20 amino acids peptide Neuropeptide S (NPS). […] NPS and its receptor are found in various tissues. Specifically they are highly expressed in brain areas that have been implicated in modulation of arousal, stress and anxiety. Central administration of NPS in mice produces an unusual profile of activity by inducing wakefulness and arousal, while at the same time suppressing anxiety. Therefore, NPSR may represent a novel drug target for the treatment of sleep and anxiety disorders. To identify NPSR antagonists, we developed a cell-based assay with transfected NPS receptor. NPS can stimulate the production of cAMP as well as release intracellular calcium in Chinese hamster ovary cells stably expressing NPS receptor. This change in intracellular calcium can be detected using a calcium indicator dye on a calcium imaging plate reader system (FDSS). […] Reinscheid et al. have demonstarted that the binding of NPS to NPSR activates the phosphorylation of the MAPK extracellular regulated kinase (ERK). Thus NPSR antagonists of ERK activation should reduce ERK phosphorlyation is a dose dependent manner NIH Chemical Genomics Center [NCGC] NIH Molecular Libraries Probe Production centers Network [MLPCN] MLPCN Grant: DA026210 Assay Submitter (PI): Heilig, Markus Alexander
Intracellular pERK1/2 levels were measured using a time-resolved fluorescence resonance energy transfer (TR-FRET) assay by a HTRF Cellul'erk kit (Cisbio, MA). The CHO cells overexpressing NPSR were seeded at 200 microL/well with 25,000 cells in white, tissue culture treated clear bottom 96-well plates (Greiner Bio-One, NC). Following overnight incubation at 37 masculineC with 5% CO2, the growth medium was replaced with 100 microL /well Opti-MEM medium (ATCC, VA) and incubated at 37 degrees C with 5% CO2 for an additional 4 hours. The compounds prepared in 100% DMSO were added to assay plates at 1 microL/well. The assay plates were incubated for 10 min at 37 degrees C with 5% CO2 and NPS solution (2 nM NPS peptide prepared in the Opti-MEM medium with 0.2 % BSA and 0.005 % Tweeen-20) was then added at 100 microL/well. After a 20 min incubation at 37 degrees C with 5% CO2, the media was aspirated and the place plates were placed on ice for 5 min followed by the addition of 50 microL/well of 1 cell lyses solution. The plates were then incubated at room temperature while gently rocking (for mixing) for 15 min. […] After overnight incubation at room temperature in the dark, the plates were measured using the EnVision plate reader similarly as that of cAMP assay.

Sequence of Neuropeptide S receptor (Homo sapiens) (Q6W5P4 whole entry, looked up): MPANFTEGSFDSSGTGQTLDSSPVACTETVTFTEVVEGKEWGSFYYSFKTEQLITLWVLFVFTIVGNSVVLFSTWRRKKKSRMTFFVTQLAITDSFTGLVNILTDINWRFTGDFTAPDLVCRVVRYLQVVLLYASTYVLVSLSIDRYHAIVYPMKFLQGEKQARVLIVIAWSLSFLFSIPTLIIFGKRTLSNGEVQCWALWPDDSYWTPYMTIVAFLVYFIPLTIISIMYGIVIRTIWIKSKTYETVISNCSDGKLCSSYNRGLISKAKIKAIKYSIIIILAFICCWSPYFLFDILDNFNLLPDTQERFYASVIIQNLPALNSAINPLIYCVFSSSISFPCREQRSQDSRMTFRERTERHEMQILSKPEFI

IC50, active:
Cc1c(P(=S)(c2ccccc2)c2ccccc2)[n+]2ccccc2n1C/C=C/c1ccccc1 9.3 nM
O=C1OC(c2ccccc2)(c2ccccc2)N2CCN(C(=O)NCc3ccc(F)cc3)CC12 (centres undefined) 15.8 nM
CCC(C)(CCN1CCOCC1)N(Cc1cc2ccccc2n(C)c1=O)C(=O)C1CCCCC1 (centres undefined) 9 nM
COc1ccc(C2c3c(ncn(CCN4CCOCC4)c3=N)Oc3ccc4ccccc4c32)cc1OC (centres undefined) 59.7 nM
